Results filed as inconclusive are left out. Where a call stands in place of a potency, no number is given. The source made the active and inactive calls. Calls follow the shape of the dose curve; as a rule, active = well fitted inhibition curve with a large enough effect; inconclusive = small, poorly fitted or top-dose-only effect; inactive = no such curve, though single readings can be large or run the other way.
Potency is read from the fitted curve at half-maximal effect.

Chain of Rap guanine nucleotide exchange factor 3 (Homo sapiens) (O95398 whole entry, looked up): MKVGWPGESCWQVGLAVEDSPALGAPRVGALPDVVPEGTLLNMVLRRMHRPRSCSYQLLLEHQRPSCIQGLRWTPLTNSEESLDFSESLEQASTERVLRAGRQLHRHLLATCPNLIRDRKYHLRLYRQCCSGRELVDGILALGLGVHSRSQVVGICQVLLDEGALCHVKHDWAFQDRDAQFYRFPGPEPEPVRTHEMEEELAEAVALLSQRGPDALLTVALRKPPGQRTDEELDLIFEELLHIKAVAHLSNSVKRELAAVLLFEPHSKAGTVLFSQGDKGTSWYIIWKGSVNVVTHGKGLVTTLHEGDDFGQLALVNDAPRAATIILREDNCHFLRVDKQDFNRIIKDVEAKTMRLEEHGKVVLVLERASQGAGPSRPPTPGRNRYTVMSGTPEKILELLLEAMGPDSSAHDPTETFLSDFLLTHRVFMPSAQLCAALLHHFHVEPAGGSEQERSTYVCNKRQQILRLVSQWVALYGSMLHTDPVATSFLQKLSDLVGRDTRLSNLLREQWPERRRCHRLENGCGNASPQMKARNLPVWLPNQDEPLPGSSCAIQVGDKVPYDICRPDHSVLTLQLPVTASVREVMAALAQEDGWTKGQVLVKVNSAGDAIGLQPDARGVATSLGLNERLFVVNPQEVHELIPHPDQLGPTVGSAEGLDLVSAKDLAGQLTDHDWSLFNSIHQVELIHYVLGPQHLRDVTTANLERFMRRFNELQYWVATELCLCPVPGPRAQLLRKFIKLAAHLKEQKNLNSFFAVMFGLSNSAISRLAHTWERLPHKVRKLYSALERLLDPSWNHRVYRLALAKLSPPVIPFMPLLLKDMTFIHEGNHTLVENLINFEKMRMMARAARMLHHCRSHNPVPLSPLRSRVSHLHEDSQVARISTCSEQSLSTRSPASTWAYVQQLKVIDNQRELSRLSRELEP

The test deals with Rap guanine nucleotide exchange factor 3 (Homo sapiens) (UniProt O95398). As to the kind of experiment: Confirmatory qHTS for antagonist of cAMP-regulated guanine nucleotide exchange factor 3 (EPAC1) (AID 1645880). Also: nearly all actives have a fitted effect of over 55% in size. The note with it: EPAC1 Rap1B-BODIPY-GDP exchange, fluorescence; series mostly up to 115 µM. From the text:
Assay Provider (PI): Xiaodong Cheng Ph.D. The University of Texas Medical Branch, […], TX MLPCN Grant: NS066510 In multi-cellular eukaryotic organisms, the effects of cAMP are transduced by two ubiquitously-expressed intracellular cAMP receptors, the classic protein kinase A/cAMP-dependent protein kinase (PKA/cAPK) and the more recently discovered exchange protein directly activated by cAMP/cAMP-regulated guanine nucleotide exchange factor (EPAC/cAMP-GEF). Both PKA and EPAC are ubiquitously expressed in all tissues, and an increase in intracellular cAMP levels will lead to the activation of both PKA and EPAC. Therefore, careful dissections of the individual role and relative contribution of EPAC and PKA within the overall cAMP signaling in various model systems are critical for further elucidating the mechanism of cAMP signaling. To date no EPAC-specific antagonists and agonist, as well as isoform-specific agonists have been reported, and developing EPAC-specific pharmacological probes to determine the physiological functions that EPAC play in the overall cAMP-mediated signaling remains a major challenge within the research field. Furthermore, identified regulators of EPAC may lead to new mechanism-based therapeutic strategies specifically targeting the EPAC / cAMP-signaling components as EPAC has been implicated to play important roles in major human pathological conditions such as diabetes, heart disease, and cancer. This qHTS will be used to screen the Molecular Libraries Small Molecule Repository (MLSMR) as a concentration-titration series using the NCGC unique quantitative screening (qHTS) platform to find activators for EPAC1. In addition, this assay will also be used as a counterscreen for the EPAC2 qHTS. This fluorescent based assay is developed and validated for EPAC1 that measures exchange using EPAC effector Rap1 complex with BODIPY-GDP, a GDP analog with a tethered fluorophores. Activators are identified by monitoring the change in fluorescence signal as the exchanged free BODIPY-GDP has a reduced fluorescence compared to Rap1-bound BODIPY-GDP. Increase in signal (activation) is the desired outcome for the EPAC1 agonist while no activity in this assay is desired for the EPAC2 agonist counterscreen. Reference: [1] de Rooij, J., Zwartkruis, F. J., Verheijen, M. H., Cool, R. H., Nijman, S. M., Wittinghofer, A., and Bos, J.L. (1998) Nature 396, 474-477. Kawasaki, H., Springett, G. M., Mochizuki, N., Toki, S., Nakaya, M., Matsuda, M., Housman, D. E., and Graybiel, A. M. (1998) Science 282, 2275-2279.
Briefly, three uL of reagents (100 nM EPAC1, 250 nM RAP1B-BODIPY-GDP, 50 uM GDP) were dispensed into a 1536-well Greiner black solid-bottom medium binding assay plate. Controls and test compounds (23 nL) were transferred to the plate via a Kalypsys pin tool equipped with a 1536-pin array. The plates were centrifuged at 1,000 rpm for 15 seconds followed by 5 minute incubation at room temperature. The assay plates were read at 5 minute intervals for 30 minutes in the ViewLux plate reader using 480nm excitation and 540nm emission filters. The results were normalized to the […] positive control ATA and DMSO.
A general note: In qHTS, concentration-response curves come from the screen itself.
As to `Cc1cccc(CN2C(=O)CN=C(c3ccccc3)c3ccccc32)c1`, the Potency result was “inactive”.

As for `Oc1c(Cl)cccc1Cc1cc(Cl)cc(Cl)c1O`, the Potency was 19 µM (active).

For the molecule `CCCCOC(=O)c1ccccc1C(=O)OCCCC`, the Potency entry is “inactive”.

Turning to `Cc1cccc(-n2c(O)c(/C=C/C=Nc3ccccc3)c(=O)[nH]c2=O)c1`, the Potency entry was “inactive”. On to `CN(C)CC(C(=O)Cc1ccccc1)c1ccccc1` (stereo not given), for which the Potency result was “inactive”. In the case of `COc1ccc(N2C(=O)/C(=C/c3ccco3)C(=O)NC2=S)cc1`, the Potency is 6.31 µM (active).

Take `Cn1cc(/C=C2\C(=O)NC(=O)N(c3ccccc3)C2=O)c2ccccc21`: the Potency result is “inactive”. As for `Cc1ccc(N)c(C(=O)c2ccc(Br)cc2)c1`, the entry is “inactive”; as for `COC(=O)C1=C(c2cc3ccccc3s2)C[C@@H]2CC[C@H]1N2C(=O)NC1CC1`, “inactive”; as for `Cc1cc(OC(C)C(=O)N[C@H](C(=O)O)c2ccccc2)c2c3c(c(=O)oc2c1)CCC3` (stereo not given in full), “inactive”. On to `Cc1cc(/C=C2\C(=O)NC(=O)N(c3ccc(Cl)cc3)C2=O)c(C)n1-c1sc2c(c1C#N)CCCC2`, for which the Potency was 11.2 µM (active). Under `COC(=O)C1C2c3ccccc3C(c3ccccc32)C1(C)C(=O)OC` (stereo not given) stands “inactive”; under `CC(C)N1C(=O)/C(=C/C=C/c2ccco2)C(=O)N(Cc2ccco2)C1=O`, “inactive”; under `O=c1[nH]c(=S)n(-c2ccccc2F)c(O)c1C=Nc1ccc(N2CCOCC2)cc1`, “inactive”. As for `O=[N+]([O-])c1ccc(CN2CC=C(c3ccccc3)CC2)cc1`, the entry is “inactive”. In the case of `N#CC(C#N)=NNc1ccc(S(N)(=O)=O)cc1`, the Potency was 44.7 µM (active).

As for `Cn1cccc1/C=C1/C(=O)NC(=S)N(Cc2ccc(F)cc2)C1=O`, the Potency was 31.6 µM (active). As for `CN1/C(=C\C=C2C(=O)NC(=S)NC2=O)C(C)(C)c2ccccc21`, the entry is “inactive”; as for `CC1=NCCc2c1[nH]c1cc(O)ccc21`, “inactive”; as for `O=c1nc(/C=C/c2ccc(Cl)cc2Cl)cc(C(F)(F)F)[nH]1`, 44.7 µM (active). As for `Cc1c(NS(=O)(=O)c2ccccc2)ccc([N+](=O)[O-])c1Cl`, the entry is “inactive”; as for `CCN1/C(=C/C=C/C2=[N+](CC)c3ccccc3C2(C)C)C(C)(C)c2ccccc21`, “inactive”; as for `CC(=O)OC1CC2C(C)(C)C(=O)C=C[C@]2(C)C2CC[C@]3(C)C(=CC(=O)OC3c3ccoc3)[C@]12C` (stereo not given in full), “inactive”. Consider `CCC(=NCCCO)c1c(O)n(-c2ccc(OC)cc2)c(=O)[nH]c1=O`, for which the Potency entry was “inactive”. Under `Cc1ccccc1OCC(=O)N1CCN(CCc2ccccn2)CC1` stands “inactive”; under `Cc1cccc(N2C(=O)NC(=O)/C(=C\c3cccn3-c3ccc(Cl)cc3)C2=O)c1`, 47.8 µM (active); under `N/C(=N\N=C/c1ccc(-c2ccc(O)c(C(=O)O)c2)o1)N[N+](=O)[O-]`, 4.78 µM (active).

`O=C(c1ccco1)c1cn(Cc2ccccc2)c2ccccc12`: the Potency entry was “inactive”.

Turning to `O=C(O)CC1OCC=C2CN3CCC45C6=CC(=O)C(=O)C([N+](=O)[O-])=C6NC4C1C2CC35` (stereo not given), the Potency result was “inactive”. Take `Cc1cc(C=C(C#N)C#N)ccc1N1CCCC1`: the Potency entry is “inactive”.

In the case of `COc1ccccc1-n1c(-c2cccs2)nc2ccccc2c1=O`, the Potency entry was “inactive”. As for `O=c1oc2ccccc2c(O)c1C(c1ccc([N+](=O)[O-])cc1)c1c(O)c2ccccc2oc1=O`, the figure is 15.8 µM (active); as for `CCn1c(O)c(C=Nc2ccc(N3CCOCC3)cc2)c(=O)n(CC)c1=S`, “inactive”. On to `CCCCNC(=O)c1c(N)n(CCCOC)c2nc3ccccc3nc12`, for which the Potency was 84.9 µM (active). For `O=c1[nH]c(O)c(C=Nc2ccccc2Sc2ccccc2)c(=O)[nH]1`, the Potency result was “inactive”.

For the molecule `CCOC(=O)[C@]12Cc3cc(C)ccc3[C@H]1N(Cc1ccccc1)C(=O)c1ccccc12`, the Potency result is “inactive”. Consider `CC[C@@]1(O)CC(O)c2c(cc3c(c2O)C(=O)c2c(O)ccc(O)c2C3=O)C1C(=O)OC` (stereo not given in full), for which the Potency result is “inactive”. Under `COc1cccc(N2C(=O)NC(=O)/C(=C\c3cn(C)c4ccccc34)C2=O)c1` stands “inactive”.

Regarding `CCOC(=O)[C@]12Cc3ccc(C)cc3[C@H]1N(C1CCCCC1)C(=O)c1cc(OC)ccc12`, the Potency result is “inactive”. As for `CCOC(=O)[C@]12Cc3cc(C)ccc3[C@H]1N(C1CCCCC1)C(=O)c1ccccc12`, the entry is “inactive”.

(Values after PubChem BioAssay (NCATS).)
